Among the test systems are SK-MEL-2 melanoma; EKVX NSCLC; SN12C renal; UO-31 renal; TK-10 renal; ACHN renal; CAKI-1 renal; A498 renal; CCRF-CEM leukemia; MOLT-4 leukemia; SR leukemia; OVCAR-8 ovarian; OVCAR-5 ovarian; OVCAR-4 ovarian; SK-OV-3 ovarian; IGROV1 ovarian; OVCAR-3 ovarian; HS 578T breast; NCI/ADR-RES ovarian.
What all share (assay): NCI-60 one-dose screen, 48 h (100 = growth as untreated, 0 = no growth, -100 = all killed)
What all share (conditions): 10 µM unless noted

The structures appear in SMILES notation. This is part of a sample that, as a whole, favours compounds with a hit. Of some 83,000 tested, about 20% had one in any assay.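 Plates (96-well) were seeded with cells, treated with compound at one concentration, and incubated for 48 hours before percent growth was determined.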 Unmarked numbers belong to inactive results. The source made the active and inactive calls. Rule for the calls: active = growth percent below 10; inactive = the rest.

Regarding `O=C(Nc1ccc(Cl)cc1F)c1cc(Cl)ccc1O`, the growth was -28.3% (active) in the test with SK-MEL-2 melanoma; 5.1% (active) in the test on EKVX NSCLC; -11% (active) in the test with SN12C renal; -14.6% (active) with UO-31 renal; 15.6% with TK-10 renal; -1.72% (active) with ACHN renal. Moreover, the growth is 1.59% (active) with CAKI-1 renal; -51.8% (active) in the test on A498 renal; 15.8% in the test with CCRF-CEM leukemia; -42.4% (active) in the test on MOLT-4 leukemia; -21.2% (active) in the test on SR leukemia; 8.56% (active) in the test on OVCAR-8 ovarian. Besides, the growth is 19.7% with OVCAR-5 ovarian; 17.9% with OVCAR-4 ovarian; 9.05% (active) in the test on SK-OV-3 ovarian; 8.98% (active) in the test with IGROV1 ovarian; 2.51% (active) with OVCAR-3 ovarian; -13.9% (active) with HS 578T breast. Further, the growth with NCI/ADR-RES ovarian was 3.01% (active).
Take `CS(=O)(=O)N(c1cc(-c2ccc3ncnc(Nc4ccc(F)c(Cl)c4)c3c2)cnc1Cl)S(C)(=O)=O`: the growth in the test on SK-MEL-2 melanoma was 27.3%; with EKVX NSCLC, 26.3%; with SN12C renal, 31.6%; in the test on UO-31 renal it was 17.1%; in the test with TK-10 renal, 19%; with ACHN renal, 35.5%. Also, the growth is 31.9% in the test on CAKI-1 renal; -30.8% (active) in the test with A498 renal; 18.4% in the test on CCRF-CEM leukemia; 6.91% (active) in the test with MOLT-4 leukemia; 47.5% in the test with SR leukemia; 66.1% in the test on OVCAR-8 ovarian. Further, the growth in the test with OVCAR-5 ovarian was 30.6%; in the test on OVCAR-4 ovarian, 65.7%; with SK-OV-3 ovarian, 14.6%; in the test with IGROV1 ovarian, -22.3% (active); in the test on OVCAR-3 ovarian, 36.1%; in the test with HS 578T breast, -1.88% (active). Also, in the test with NCI/ADR-RES ovarian, the growth was 69%.
On to `CCOC(=O)C1=C(N)Oc2c(sc3c(C)cccc23)C1c1ccc(F)cc1` (configuration not stated), for which the growth in the test on SK-MEL-2 melanoma is 42.5%; with EKVX NSCLC, 44.9%; with SN12C renal it was 30.5%; in the test on UO-31 renal, 40.7%; in the test with TK-10 renal it was 76%; in the test with ACHN renal it was 30.7%. In addition, the growth in the test on CAKI-1 renal was 2.3% (active); with A498 renal, -5.94% (active); with CCRF-CEM leukemia, 4.35% (active); in the test with MOLT-4 leukemia, 10.2%; with SR leukemia it was 5.82% (active); with OVCAR-8 ovarian, 19%. Moreover, the growth was 27.9% with OVCAR-5 ovarian; 42.7% with OVCAR-4 ovarian; 60% in the test on SK-OV-3 ovarian; 16.9% in the test with IGROV1 ovarian; -32.9% (active) in the test on OVCAR-3 ovarian; 13.6% in the test with HS 578T breast. Further, the growth in the test with NCI/ADR-RES ovarian was 6.4% (active).
Regarding `CCc1cccc2c3c(sc12)C(c1ccc(F)cc1)C(C#N)=C(N)O3` (configuration not stated), the growth in the test on SK-MEL-2 melanoma is 57%; in the test with EKVX NSCLC, 51%; with SN12C renal it was 32.7%; in the test with UO-31 renal it was 48.9%; in the test on TK-10 renal, 77.8%; in the test on ACHN renal it was 30.1%. For the same compound, the growth is 14.5% in the test with CAKI-1 renal; 7.3% (active) in the test on A498 renal; 15.1% with CCRF-CEM leukemia; 17.3% in the test with MOLT-4 leukemia; 27.3% in the test on SR leukemia; 32.9% in the test with OVCAR-8 ovarian. Also, the growth is 32.6% in the test on OVCAR-5 ovarian; 60.4% with OVCAR-4 ovarian; 78.5% in the test with SK-OV-3 ovarian; 31.1% in the test with IGROV1 ovarian; 10.9% in the test with OVCAR-3 ovarian; 26.7% in the test with HS 578T breast. In addition, the growth with NCI/ADR-RES ovarian is 14%.
On to `CCOC(=O)c1cn2ncnc(Oc3ccc(NC(=O)NCCN(CC)CC)c(Cl)c3)c2c1C`, for which the growth with SK-MEL-2 melanoma is 112%; in the test with EKVX NSCLC, 77.2%; in the test with SN12C renal, 68.3%; in the test with UO-31 renal it was 57%; in the test on TK-10 renal, 110%; with ACHN renal, 88.2%. The growth was 68.8% with CAKI-1 renal; 90.3% in the test with A498 renal; 35.5% in the test on CCRF-CEM leukemia; 49.2% with MOLT-4 leukemia; -26.6% (active) in the test on SR leukemia; 81% in the test with OVCAR-8 ovarian. For the same compound, the growth in the test with OVCAR-5 ovarian is 80.8%; in the test on OVCAR-4 ovarian it was 90.3%; with SK-OV-3 ovarian, 92.1%; with IGROV1 ovarian, 87.3%; in the test on OVCAR-3 ovarian, 68.6%; in the test on HS 578T breast it was 77.7%. The growth in the test with NCI/ADR-RES ovarian was 77.6%.
As to `C/C=C(\C)C(=O)N[C@H]1[C@@H](OC(C)=O)C[C@]2(C)C3CC[C@@]4(C)C(CC[C@@H]4C(C)N(C)C)C3CCC2[C@H]1O` (some centres not stated), the growth was 97.2% in the test with SK-MEL-2 melanoma; 62.7% with EKVX NSCLC; 75.3% in the test on SN12C renal; 10.5% in the test on UO-31 renal; 65.5% in the test on TK-10 renal; 67.9% in the test with ACHN renal. Besides, the growth with CAKI-1 renal is 65.6%; in the test on A498 renal it was 85.8%; in the test on CCRF-CEM leukemia, 39.7%; in the test on MOLT-4 leukemia, 65.6%; in the test with SR leukemia, 51%; in the test on OVCAR-8 ovarian, 78.6%. In addition, the growth in the test on OVCAR-5 ovarian is 96.7%; with OVCAR-4 ovarian, 15.3%; in the test on SK-OV-3 ovarian, 93.6%; with IGROV1 ovarian, 66.4%; with OVCAR-3 ovarian, 74.9%; with HS 578T breast, 88.6%. Further, in the test with NCI/ADR-RES ovarian, the growth is 67.9%.
Regarding `C/C(=N/NC(N)=S)c1sc(Nc2cccc(Cl)c2)nc1C`, the growth with SK-MEL-2 melanoma was 86.6%; in the test on EKVX NSCLC, 74.1%; in the test on SN12C renal, 76.1%; in the test on UO-31 renal, 35.7%; in the test with TK-10 renal, 86.7%; in the test on ACHN renal it was 80.5%. In addition, the growth was 63.8% with CAKI-1 renal; 81.4% in the test on A498 renal; 82.4% with CCRF-CEM leukemia; 50% with MOLT-4 leukemia; 90.1% with SR leukemia; 97.5% with OVCAR-8 ovarian. The growth is 86.8% in the test on OVCAR-5 ovarian; 63.6% with OVCAR-4 ovarian; 116% in the test on SK-OV-3 ovarian; 86% with IGROV1 ovarian; 76.8% in the test with OVCAR-3 ovarian; 88.2% in the test with HS 578T breast. The growth with NCI/ADR-RES ovarian was 86.7%.
As to `COc1cccc(-c2nc(-c3ccc(NC(=O)OC(C)C)cc3)[nH]c2-c2ccnc(Br)c2)c1`, the growth is 25.6% with SK-MEL-2 melanoma; 27.6% in the test with EKVX NSCLC; 30.8% in the test on SN12C renal; 9.01% (active) in the test on UO-31 renal; 48.6% in the test on TK-10 renal; 14.5% with ACHN renal. The growth with CAKI-1 renal was 28%; with A498 renal, -4.13% (active); in the test with CCRF-CEM leukemia, 18.3%; in the test on MOLT-4 leukemia, 10.3%; in the test with SR leukemia it was -2.3% (active); with OVCAR-8 ovarian it was 27.3%. Also, the growth with OVCAR-5 ovarian is 53.7%; in the test on OVCAR-4 ovarian it was 32.9%; in the test with SK-OV-3 ovarian it was 33.3%; with IGROV1 ovarian, 35.5%; with OVCAR-3 ovarian, 26.2%; in the test on HS 578T breast, -17.2% (active). Also, the growth in the test on NCI/ADR-RES ovarian is 27.7%.

Values taken from PubChem BioAssay (NCI).
